{
  "source": "PubChem BioAssay",
  "note": "Values without a mark were called inactive.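 The calls were made as follows: active = compound whose remaining NAD level is above about 45 nM (limit read from the data); inactive = the rest.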",
  "data": [
    {"target": "NAD(+) hydrolase SARM1 (Homo sapiens) (UniProt Q6SZW1)", "sequence (Q6SZW1 whole entry, looked up)": "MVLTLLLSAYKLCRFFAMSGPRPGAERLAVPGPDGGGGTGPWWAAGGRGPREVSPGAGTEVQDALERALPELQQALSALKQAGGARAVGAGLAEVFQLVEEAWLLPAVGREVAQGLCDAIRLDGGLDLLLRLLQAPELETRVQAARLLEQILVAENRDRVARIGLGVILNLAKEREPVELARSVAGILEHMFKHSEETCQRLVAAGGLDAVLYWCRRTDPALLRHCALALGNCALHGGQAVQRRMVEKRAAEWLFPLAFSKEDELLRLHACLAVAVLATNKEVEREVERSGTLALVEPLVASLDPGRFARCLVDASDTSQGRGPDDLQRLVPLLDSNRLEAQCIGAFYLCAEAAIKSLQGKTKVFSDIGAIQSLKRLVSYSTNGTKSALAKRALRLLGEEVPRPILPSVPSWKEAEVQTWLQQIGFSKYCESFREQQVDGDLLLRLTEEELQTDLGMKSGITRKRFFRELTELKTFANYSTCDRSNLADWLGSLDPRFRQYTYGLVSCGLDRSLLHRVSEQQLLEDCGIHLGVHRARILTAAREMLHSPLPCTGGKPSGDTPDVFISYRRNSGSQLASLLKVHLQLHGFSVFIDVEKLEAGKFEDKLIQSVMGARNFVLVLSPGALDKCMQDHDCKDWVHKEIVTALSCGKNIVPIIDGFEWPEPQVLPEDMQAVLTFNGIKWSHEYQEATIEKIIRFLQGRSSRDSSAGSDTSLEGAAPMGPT", "assay": "blocking NAD cleavage by SARM1 SAM-TIR – cell lysate, NAD-Glo luminescence (AID 1508614);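 also: higher remaining NAD means stronger inhibition of SARM1 NADase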", "conditions": "SAM-TIR HEK293T lysate NADase, at 1 µM, active compounds read high", "units": {"remaining NAD": "nM"}, "values": [
      {"smiles": "COc1ccc(O)c(C(C)(C)C)c1", "remaining NAD": 10},
      {"smiles": "O=c1nc(O)n(Cl)c(=O)n1Cl", "remaining NAD": 10},
      {"smiles": "CC[C@@H](c1cccc(O)c1)[C@@H](C)CN(C)C", "remaining NAD": 10},
      {"smiles": "O=C(NN=Cc1ccc([N+](=O)[O-])o1)c1cc([N+](=O)[O-])cc([N+](=O)[O-])c1O", "remaining NAD": 10},
      {"smiles": "CC(=O)[C@H]1CC[C@H]2[C@@H]3CC[C@@H]4C[C@H](O)CC[C@]4(C)[C@H]3CC[C@]12C", "remaining NAD": 10},
      {"smiles": "C[N+]1([O-])[C@@H]2CC[C@H]1CC(OC(=O)C(CO)c1ccccc1)C2", "note": "(some centres undefined)", "remaining NAD": 10},
      {"smiles": "CCN1C[C@]2(COC)[C@H](O)C[C@H](OC)[C@]34C1[C@H]([C@H](OC)[C@H]23)[C@]1(OC(C)=O)[C@H]2[C@@H](OC(=O)c3ccccc3)[C@](O)(C[C@H]24)[C@@H](OC)[C@@H]1O", "remaining NAD": 10},
      {"smiles": "CC[C@H]1[C@@H]2C[C@H]3[C@@H]4N(C)c5ccccc5[C@]45C[C@@H]([C@H]2[C@H]5O)N3[C@@H]1O", "remaining NAD": 10},
      {"smiles": "C=CCNCCCCCCCCCC", "note": "(tested in a mixture with another compound)", "remaining NAD": 10},
      {"smiles": "C=C[C@H]1CN2CC[C@H]1C[C@H]2[C@H](OC(=O)OCC)c1ccnc2ccc(OC)cc12", "remaining NAD": 10},
      {"smiles": "CC(N)C(O)c1ccccc1", "note": "(centres undefined)", "remaining NAD": 10},
      {"smiles": "NC(=O)C[S@@](=O)C(c1ccccc1)c1ccccc1", "remaining NAD": 10},
      {"smiles": "OC[C@@H](O)[C@H]1O[C@@H]2O[C@H](C(Cl)(Cl)Cl)O[C@@H]2[C@H]1O", "remaining NAD": 10},
      {"smiles": "CN1C2CC(OC(=O)C(CO)c3ccccc3)CC1C(O)C2", "note": "(centres undefined)", "remaining NAD": 10}
    ]}
  ]
}
